Molecules are shown by their SMILES. The whole screen tested about 52,000 compounds, of which about 4,300 (8.3%) were called active. No stated cut-off is given here; in the data, active means survival mostly below about 52% (no sharp cut-off); inactive means mostly above about 56%. The list comes from a sample in which actives are over-represented; it also holds similar structures and randomly drawn compounds.

The assay relates to DeltatarO mutant. The experiment in a line: growth inhibition of S. aureus wild type versus tarO mutant, primary screen, teichoic acid synthesis inhibitors, RN4220, OD600 (AID 463173). As to conditions: OD600, 18 h, active compounds read low, screened at 18.75 µg/mL (by protocol).
As for `O=C(CSc1nnc(-c2ccccc2)o1)c1cccc([N+](=O)[O-])c1`, the survival was 135% (inactive).

Regarding `COc1ccc(NC(=O)Cn2cc(C#N)c3ccccc32)cc1`, the survival is 67% (inactive). To `COc1ccc(NC(=O)c2cc3c(s2)-c2c(C)cccc2OC3)c(OC)c1` belongs 51% (active). To `CCCCN(CCCC)c1ncnc2c1cnn2-c1cccc(C)c1` belongs 74% (inactive).

Consider `COc1cccc(/C=C/c2nc(C#N)c(NC3CCCCC3)o2)c1`, for which the survival was 69% (inactive). The figure for `CCOc1ccc(-c2nc(CSCC(=O)NCc3ccc(C)cc3)c(C)o2)cc1` is 78% (inactive). The figure for `Cc1ccc(CCNC(=O)CN(c2ccc(C(C)C)cc2)S(=O)(=O)c2c(C)nn(C)c2C)cc1` is 68% (inactive); for `CCN(CC)C(=O)Cn1c(=O)n(-c2ccc(Cl)c(Cl)c2)c(=O)c2c(C)c(C(=O)N(CC)CC)sc21` it is 83% (inactive).

On to `Cc1cccc2c1-c1sc(C(=O)N3CCN(c4cccc(Cl)c4)CC3)cc1CO2`, for which the survival was 66% (inactive). The figure for `Cc1ccc(NC(=O)Cn2nnc3sc4c(c3c2=O)CCCC4)c(C)c1` is 86% (inactive); for `O=C(Nc1ccc2oc(-c3cccnc3)nc2c1)c1ccc(-c2ccccc2)o1` it is 45% (active); for `Cc1oc2cc3oc(=O)c(CC(=O)NCc4ccccc4)c(C)c3cc2c1C` it is 73% (inactive). To `CC(=O)Nc1cc(OC(C)=O)c2nonc2c1OC(C)=O` belongs 29% (active); to `Brc1ccc(-c2cc3c(N4CCN(c5ccccc5)CC4)nccn3n2)cc1`, 194% (inactive). With `CCOC(=O)c1c(NC(=O)c2nc(S(C)(=O)=O)ncc2Cl)sc(C(C)=O)c1C`, the survival was 6% (active).

Regarding `CCOc1cccc(CNc2ccc(O)cc2)c1OCc1ccccc1Cl`, the survival is 68% (inactive).

As for `CCN(CC)C(=O)CSc1nnc(Cc2ccccc2)n1CC`, the survival is 50% (inactive). To `O=C(CCSCc1cnn(-c2ccccc2)c1-n1cccc1)NCc1ccccc1F` belongs 61% (inactive); to `CC(=O)c1c(C)oc2c(Cl)cc(NS(=O)(=O)c3cc(C)c(C)cc3C)cc12`, 157% (inactive); to `Cc1ccc(Cn2c(=O)n(Cc3ccccc3Cl)c(=O)c3cccnc32)cc1`, 69% (inactive). To `COc1ccc(N2CCN(C(=O)c3cc4c(s3)-c3ccccc3OC4)CC2)cc1` belongs 114% (inactive); to `CNS(=O)(=O)c1cn(CC(=O)N2CCN(c3ccc(OC)cc3)CC2)cc1S(=O)(=O)NC`, 69% (inactive). Regarding `Cc1nc2c(C(=O)N(C)Cc3ccccc3)c[nH]n2c(=O)c1Cc1ccc(Cl)cc1`, the survival is 88% (inactive). To `Cn1cc(S(=O)(=O)N2CCCC2)cc1C(=O)N1CCN(c2cccc(Cl)c2)CC1` belongs 73% (inactive); to `Cc1ccc(C)c(N2CCN(C(=O)c3ccc4c(=O)n(CCc5ccccc5)c(=O)[nH]c4c3)CC2)c1`, 55% (active). To `Cc1nnc2c3ccccc3nc(Nc3cccc(O)c3)n12` belongs 101% (inactive). The figure for `CC(CNC(=O)CCCn1c(=O)c2cccn2c2ccc(F)cc21)c1ccccc1` (stereo unspecified) is 35% (active).

`CC(C)(C)C(=O)CSc1nc2ccsc2c(=O)n1Cc1ccccc1Cl`: the survival was 77% (inactive). To `Cc1ccc(Cl)cc1N1CCN(C(=O)C2CCCN(S(=O)(=O)c3ccc(Br)s3)C2)CC1` (stereo unspecified) belongs 113% (inactive). As for `CCOc1cc(C(Nc2cc(C)ccn2)c2ccc3cccnc3c2O)ccc1OC` (stereo unspecified), the survival is 146% (inactive). To `Cc1cccc(C)c1NC(=O)CSc1ncc2c(n1)-c1ccc(Cl)cc1N(Cc1ccccc1)S2(=O)=O` belongs 0% (active); to `COc1ccccc1Nc1ncnc2scc(-c3ccc(F)cc3)c12`, 115% (inactive); to `Cc1c(C(=O)Nc2cccc(F)c2)sc2nc(-c3cc4ccccc4oc3=O)[nH]c(=O)c12`, 37% (active). `Cc1cccc(C(=O)OCc2cc(=O)n3nc(C4CCCCC4)sc3n2)c1`: the survival was 78% (inactive). The figure for `CCOc1ccc(OCC(=O)Nc2c(C(=O)Nc3ccc(C)cc3)oc3ccccc23)cc1` is 73% (inactive). On to `CCCCOc1ccc(S(=O)(=O)NCc2csc(-c3ccc(OC)cc3)n2)cc1`, for which the survival was 88% (inactive).

`Cc1ccc(-c2nc(S(=O)(=O)c3ccc(C)cc3)c(N3CCCCCC3)o2)cc1`: the survival is 70% (inactive). For `COc1ccc(C(=O)OCc2cc(=O)n3nc(C4CC4)sc3n2)cc1OC`, the survival is 91% (inactive). The figure for `CCOC(=O)c1cnc2c(C)c(Cl)ccc2c1NCCc1ccccc1` is -3% (active); for `CCn1ccc2cc(S(=O)(=O)N3CCC(C(=O)NCC(C)c4ccccc4)CC3)ccc21` (stereo unspecified) it is 94% (inactive); for `CCOc1ccc(NC(=O)c2sc3ccccc3c2Cl)cc1` it is 68% (inactive).

On to `O=S(=O)(Nc1ccc(Br)cc1)c1ccc2nc(-c3ccccc3)[nH]c2c1`, for which the survival was -1% (active). To `CCOc1cc(-c2nc(-c3ccc(Br)cc3)no2)cc(OCC)c1OCC` belongs 118% (inactive); to `Cc1ccc2c(c1)c(=O)c1ccccc1n2CCCC(=O)Nc1c(F)cccc1F`, 53% (inactive). Take `CCOC(=O)c1c(C)[nH]c(CCC(=O)NCc2ccc(OC)c(OC)c2)c1C`: the survival was 81% (inactive).

Regarding `O=C(CSc1nc2ncccc2o1)Nc1cccc(C(F)(F)F)c1`, the survival is -1% (active). To `O=C(Nc1cc(Cl)ccc1O)c1nc2ncccn2n1` belongs 74% (inactive); to `Cc1ccc(NC(=O)CN(C)S(=O)(=O)c2cnc[nH]2)cc1`, 102% (inactive); to `CNC(=O)c1ccc(Nc2nnc(-c3ccc(C)c(S(=O)(=O)N4CCOCC4)c3)c3ccccc23)cc1`, 61% (inactive). As for `Cc1cccc(Cn2cccc2CNS(=O)(=O)c2ccc(Br)cc2)c1`, the survival was 76% (inactive). The figure for `CC(=O)Nc1ccc(S(=O)(=O)NCc2ccc(C(=O)NCc3ccc(Cl)cc3)cc2)cc1` is 68% (inactive). The figure for `CCCCSc1nc2sc3c(c2c(=O)n1-c1ccccc1C)CC(C)(C)OC3` is 48% (inactive). The figure for `CCCOc1ccc(NC(=O)CC2C(=O)N(c3ccccc3)C(=O)N2Cc2ccc(F)cc2)cc1` (stereo unspecified) is 17% (active); for `COc1ccc(CN(Cc2ccco2)c2cnc(S(C)(=O)=O)nc2C(=O)Nc2ccc(C)c(C)c2)cc1` it is 44% (active).

For the compound `CC1CCN(S(=O)(=O)c2nnc(NC(=O)c3ccc(C(C)C)cc3)s2)CC1`, the survival was 62% (inactive).

For the compound `Cc1cccc(-n2c(=O)c3c(c4cc(C)ccc4n3C)n(CC(=O)Nc3ccc(C)cc3C)c2=O)c1`, the survival was 69% (inactive). To `CCN(CC)C(=O)Cn1nnc2sc(-c3ccccc3)cc2c1=O` belongs 56% (inactive); to `CCOC(=O)c1ccc(Nc2nc3ccccc3nc2NS(=O)(=O)c2ccc(Cl)cc2)cc1`, 37% (active); to `Cc1cc(C)cc(NC(=O)Cn2c(=O)n(C(C)C)c(=O)c3oc4ccccc4c32)c1`, 48% (inactive). The figure for `CCCC(=O)Nc1cccc(-c2cn3c(C)csc3n2)c1` is -5% (active). The figure for `Cc1nn(C)c2c1c(-c1ccccc1)cc(=O)n2Cc1ccccc1F` is 109% (inactive); for `O=C(CSc1nccn1Cc1ccccc1)Nc1ccc2c(c1)OCCO2` it is 71% (inactive). `Cc1c(C(=O)NCc2ccccc2Br)oc2ccc3c(c12)C(=O)CC(C)(C)O3`: the survival was 83% (inactive). With `CNC(=O)CSc1nnc(NC(=O)Nc2ccccc2)s1`, the survival is 94% (inactive). With `CC(=O)Nc1nc2n(n1)C(c1ccc(F)cc1)C=C(c1ccc(Cl)cc1)N2` (stereo unspecified), the survival was 59% (inactive). To `Cc1ccc(Cl)cc1NC(=O)CN1C(=O)COc2ccc(S(=O)(=O)N3CCOCC3)cc21` belongs 101% (inactive); to `COc1ccc(CC(=O)NCCc2csc(-c3cccc(C)c3)n2)cc1`, 68% (inactive). The figure for `CCC(c1nnnn1Cc1ccccc1)N(Cc1cccs1)Cc1cc2ccc(C)cc2[nH]c1=O` (stereo unspecified) is 103% (inactive); for `CCc1nnc(NC(=O)c2nc(SC)ncc2Cl)s1` it is 109% (inactive); for `COC(=O)c1ccc([C@H]2Nc3ccc(S(=O)(=O)Nc4cccc(C)c4)cc3[C@H]3C=CC[C@H]32)cc1` it is 50% (inactive).

With `CCOc1ccc(NC(=O)CN2CCSc3ccc(S(=O)(=O)N4CCCC4)cc32)cc1`, the survival was 76% (inactive). The figure for `COc1ccc(NC(=O)Cn2ncc3c(C)n(Cc4cccc(Cl)c4)c(C)c3c2=O)cc1` is 92% (inactive). To `Cc1cccc(OCc2nc(CC(=O)Nc3ccc(C)c(C)c3)cs2)c1` belongs 85% (inactive); to `Cc1ccc(Cl)cc1N1CCN(c2ncnc3onc(C)c23)CC1`, 52% (active). The figure for `CC1CCN(CC(=O)N2CCCc3c2c(=O)oc2ccc(OCc4ccccc4)cc32)CC1` is 98% (inactive); for `COc1ccc(-n2nc(C(=O)NCc3ccc(F)cc3)c3c4ccccc4n(C)c3c2=O)cc1` it is 88% (inactive); for `Cc1ccc(Cn2cc(C(=O)c3ccc4c(c3)OCO4)c(=O)c3cc(C)ccc32)cc1` it is 59% (inactive). Consider `Cc1cc(C)c2oc(C(=O)Nc3ccc(S(=O)(=O)N4CCC(C)CC4)cc3)cc(=O)c2c1`, for which the survival is 48% (inactive). Consider `CN(C)S(=O)(=O)c1ccc2c(c1)N(CC(=O)NCc1ccccc1)C(=O)C1CCCCN21` (stereo unspecified), for which the survival is 67% (inactive). The figure for `COc1ccc(NC(=O)c2sc3nc4c(cc3c2N)CN(Cc2ccccc2)CC4)cc1` is 96% (inactive); for `O=C(NCCc1ccccc1)c1cc2sccc2n1Cc1ccc(F)cc1` it is 72% (inactive).

Take `CCOc1ccc(-c2cccc(NS(=O)(=O)c3ccc(F)cc3F)c2)nn1`: the survival was 77% (inactive). The figure for `Cc1ccc(S(=O)(=O)c2nc(-c3ccccc3Cl)oc2N2CCCCCC2)cc1` is 25% (active). With `Cc1ccc(C(=O)NCC(c2cccnc2)N2CCc3ccccc32)cc1C` (stereo unspecified), the survival is 55% (inactive).

As for `CN(c1ccc(F)cc1)S(=O)(=O)N1CCCC(C(=O)NCc2cccc(Br)c2)C1` (stereo unspecified), the survival was 72% (inactive). To `Cc1nn(-c2cccc(Cl)c2)c2nc(-c3cccnc3)cc(C(F)(F)F)c12` belongs 45% (inactive); to `COCCCNc1nc2c(c(=O)[nH]c(=O)n2C)n1CC(O)COc1ccc(Cl)cc1` (stereo unspecified), 66% (inactive). The figure for `CCOc1ccccc1CNC(=O)c1cc(-c2ccc(C)c(C)c2)nc2ccccc12` is 74% (inactive).

Consider `Cc1ccc(NC(=O)CN2C(=O)COc3ccc(S(=O)(=O)N4CCCCCC4)cc32)cc1Cl`, for which the survival was 67% (inactive). To `CCn1c(SCc2ccccc2)nnc1-c1cccnc1` belongs 75% (inactive). The figure for `COc1cccc2sc(N(Cc3cccnc3)C(=O)c3ccc4c(c3)OCCO4)nc12` is 72% (inactive).

Values taken from PubChem BioAssay AID463173 (ICCB-Longwood Screening Facility, Harvard Medical School, 2010).
